The values that follow are results of earlier work, collected in PubChem BioAssay AID977611.

A word on the Kd: it is a measure of binding affinity in units of concentration.

The series is described as follows: PubChem AID 977611. To be noted: PDB protein-ligand complexes, literature Kd.

In all, about 3,900 compounds went through this assay and about 3,900 (100%) were called active. The limit is not given here; nearly all actives have Kd up to about 4200 µM. So high a share suggests a set chosen from earlier hits. The list shows a part of the results. Numbered stars: 1 amine (or outer) side, 2 acyl side, 3 side chain; on linkers, the order of the positions; unused ones are H or OH. Where a SMILES comes first, the peptide text is derived from it. Square brackets hold non-standard residues; d marks the D form. Residues, ends and D or L forms follow the SMILES beside them. Peptide text beside a SMILES is read from it. [ ]: non-standard residue; d: D form. X1 = O=C([C@H](Cc1ccc(O[P+](O)(O)O)cc1)N[*:1])[*:2]; Thr(P(OH)3+) = C[C@@H](O[P+](O)(O)O)[C@H](N)C(=O)O; Orn(CH(NH2)2) = NC(N)NCCC[C@H](N)C(=O)O

`COc1cc2c(c(OC)c1OC)C1=CCC(=O)C(=O)C=C1[C@@H](NC(C)=O)CC2`: the Kd (protein: Bromodomain-containing protein 4, BRD4(1), PDB entry 4lys) is 46000 nM (active). Consider `COc1cc(/C=C/CO)ccc1O`, for which, for the setting “protein: Coniferyl alcohol 9-O-methyltransferase, PDB entry 4e70”, the Kd is 5260 nM (active). Take `CC(C)[C@H](NC(=O)[C@H](Cc1ccc(O)cc1)NC(=O)[C@H](CC(N)=O)NC(=O)CNC(=O)[C@@H](N)CCCCN)C(=O)N[C@H](C(=O)N[C@H](C(=O)N[C@H](C(=O)N[C@@H](Cc1cnc[nH]1)C(=O)O)[C@@H](C)O[P+](O)(O)O)[C@@H](C)O)C(C)C` (H-KGNYVVT[Thr(P(OH)3+)]H-OH): the Kd (protein: phosphoserine/threonine (pSTAb) scaffold Fab, PDB entry 4jg1) is 232 nM (active). On to `CC(C)[C@H](NC(=O)[C@H](Cc1ccc(O)cc1)NC(=O)[C@H](CC(N)=O)NC(=O)CNC(=O)[C@@H](N)CCCCN)C(=O)N[C@H](C(=O)N[C@H](C(=O)N[C@@H](CO[P+](O)(O)O)C(=O)O)[C@@H](C)O)C(C)C`, for which, under “protein: phosphoserine/threonine (pSTAb) scaffold Fab, PDB entry 4jg0”, the Kd was 172 nM (active).

Turning to `CC(C)[C@H](NC(=O)[C@H](Cc1ccc(O)cc1)NC(=O)[C@H](CC(N)=O)NC(=O)CNC(=O)[C@@H](N)CCCCN)C(=O)N[C@H](C(=O)N[C@H](C(=O)N[C@@H](CO[P+](O)(O)O)C(=O)N[C@@H](Cc1cnc[nH]1)C(=O)O)[C@@H](C)O)C(C)C`, the Kd (protein: phosphoserine (pSAb) scaffold Fab, PDB entry 4jfz) was 71 nM (active). With `C[C@@H]1O[C@@H](Oc2c(-c3ccc(O)c(O)c3)oc3cc(O)cc(O)c3c2=O)[C@H](O)[C@H](O)[C@H]1O`, the Kd (protein: Ribosomal protein S6 kinase alpha-3, PDB entry 4gue) is 5800 nM (active). On to `Cc1cc(=N)c2ccccc2n1CCCCCCCC/C=C/N1c2ccccc2C(N)=CC1C` (stereo not given), for which the Kd (protein: Chitinase A, PDB entry 3arp) was 70 nM (active). On to `Cc1cc(=N)c2ccccc2n1CCCCCCCCCCN1c2ccccc2C(N)=CC1C` (stereo not given), for which the Kd (protein: Chitinase A(W275G mutant), PDB entry 3art) is 37000 nM (active).

Consider `CC1=CC(N)c2ccccc2N1CCCCCCCCCCN1c2ccccc2C(N)=CC1C` (stereo not given), for which the Kd (protein: Putative regulatory protein, PDB entry 3vw0) is 21200 nM (active). `CCOc1cc(C(=O)O)nc2c(NC(=O)c3cc(O)c4cccc(NC(=O)c5cc(O)c6cccc(NC(=O)c7cc(OCC(C)C)c8cccc(NC(=O)NCCCCOc9cccc(CNC(=O)c%10ccc(S(N)(=O)=O)cc%10)c9)c8n7)c6n5)c4n3)cccc12`: the Kd (protein: Human Carbonic Anhydrase II, PDB entry 4lp6) was 5.36 nM (active). With `OS(O)(O)OC1C(OS(O)(O)O)C(OS(O)(O)O)C(OS(O)(O)O)C(OS(O)(O)O)C1OS(O)(O)O` (stereo not given), for the setting “protein: HISTIDINE ACID PHOSPHATASE, PDB entry 4aro”, the Kd was 160 nM (active). As to `Cc1cc(OCCCS(C)(=O)=O)cc(C)c1-c1cccc(COc2ccc3c(c2)OC[C@H]3CC(=O)O)c1`, the Kd (protein: Free fatty acid receptor 1,Lysozyme hGPR40(L42A,F88A,G103A,Y202F mutant), PDB entry 4phu) is 12 nM (active). In the case of `CN(C)CCCn1cc(C2C(=O)NC(=O)C2c2c[nH]c3ccccc23)c2ccccc21` (stereo not given), under “protein: human PIM1 kinase domain, PDB entry 1xws”, the Kd is 10 nM (active). Turning to `C[C@H]1O[C@@H](c2cccc(O)c2O)N[C@@H]1C(=O)NCCCN(CCCNC(=O)c1cccc(O)c1O)C(=O)[C@H]1N[C@H](c2cccc(O)c2O)O[C@@H]1C`, for the setting “protein: Ferric vibriobactin ABC transporter, periplasmic ferric vibriobactin-binding protein, PDB entry 3r5t”, the Kd is 2.65 nM (active). For the compound `CN(C)C1=CCN(Cc2ccc(CCCCc3ccc(Cn4cnc5c(N)ncnc54)cc3)cc2)C=C1`, the Kd (protein: CHOLINE KINASE ALPHA, PDB entry 3zm9) was 38 nM (active). Turning to `CC[C@H](C)[C@H](NC(=O)[C@H](CO)NC(=O)[C@H](CO)NC(=O)[C@H](CCC(N)=O)NC(=O)[C@@H](NC(=O)[C@H](CCC(N)=O)NC(=O)[C@H](CCCNC(N)N)NC(=O)[C@H](Cc1ccccc1)NC(=O)[C@@H](NC(=O)[C@@H](N)CCCNC(N)N)[C@@H](C)O)C(C)C)C(=O)N[C@@H](CO)C(=O)N[C@@H](CC(=O)O)C(=O)N[C@@H](Cc1ccccc1)C(=O)N[C@@H](Cc1ccc(O)cc1)C(=O)N[C@@H](CC(=O)O)C(=O)O` (H-[Orn(CH(NH2)2)]TF[Orn(CH(NH2)2)]QVQSSISDFYD-OH), the Kd (protein: Lipoprotein outS, PDB entry 4k0u) was 55 nM (active).

Consider `CC[C@H](C)[C@H](NC(=O)[C@H](CC(=O)O)NC(=O)[C@H](CS)NC(=O)[C@H](CCC(N)=O)NC(=O)[C@@H](NC(=O)CNC(=O)[C@@H](NC(=O)[C@@H](NC(=O)[C@H](CO)NC(=O)[C@H](CO)NC(=O)[C@H](C)N)[C@@H](C)O)[C@@H](C)O)[C@@H](C)O)C(N)=O` (H-ASSTTGTQCDI-NH2), for which the Kd (protein: Dynein light chain 1, cytoplasmic LC8, PDB entry 4qh8) is 12800 nM (active). For the compound Ac-SISYTDEIEEEDYD-OH, the Kd (protein: Fibronectin, PDB entry 4pz5) was 121 nM (active). On to `CC[C@H](C)[C@H](NC(=O)[C@@H](NC(=O)[C@H](CC(C)C)NC(=O)[C@@H](N)CO)[C@@H](C)O)C(=O)N[C@@H](Cc1ccc(O[P+](O)(O)O)cc1)C(=O)N[C@@H](C)C(=O)N[C@@H](CCC(N)=O)C(=O)N[C@H](C(=O)N[C@@H](CCC(N)=O)C(=O)N[C@@H](CCCCN)C(=O)O)C(C)C` (H-SLTI[X1]AQVQK-OH), for which the Kd reads like this: (protein: EWS/FLI1 activated transcript 2(ETA-2), PDB entry 1i3z) 131 nM (active); (protein: SAP, PDB entry 1d4w) 120 nM (active).
